Results: PubChem BioAssay (NCI)
“And” between values parts separate entries of the source, which are not always exact repeats. Equal entries are not always repeated. Compounds without any hit were thinned out: in the full panel of roughly 83,000, 20% have a hit.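 Method: cells in 96-well plates; compound added at one concentration; 48 h incubation; percent growth measured; values under 10 scored active.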 The source made the active and inactive calls.

The compounds below were run on MCF7 breast (assay: NCI-60 one-dose screen, 48 h (100 = growth as untreated, 0 = no growth, -100 = all killed)). Settings: 10 µM unless noted.
Protocol: Growth inhibition of the MCF7 human tumor cell line is measured as a screen for anti-cancer activity. Cells are grown in 96 well plates and exposed to the test compound for 48 hours. Compounds are tested at a single concentration, which is 10^-5 M for most compounds. The reported endpoint is percent growth (GI% or GIPRCNT), where numbers from 0 - 100% represent growth inhibition, and numbers from -100% - 0 represent cell death. For example, a value of 40 represents 60% growth inhibition. A value of 0 means no net growth occurred over the course of the experiment. A value of -40 indicates 40% of cells at the beginning of the experiment died by the end of the experiment. A value of -100 means all cells are dead at the end of the experiment.
NCI-60 Human Tumor Cell Lines Screen was performed using the standard one-dose NCI protocol, which is described in more detail at https://dtp.cancer.gov/discovery_development/nci-60/default.htm.
Compounds with GIPRCNT values below 10 were considered active. Activity score was based on GIPRCNT using the following formula: […]
Score is 0 for GIPRCNT values of 100 or above, 50 for GIPRCNT values of 0, and 100 for GIPRCNT values of -100.

SMILES | growth
O=C(CCl)N(c1ccccc1)c1ccccc1 | 102% (inactive)
COc1ccc2nc3cc(Cl)ccc3c(NCCCCCN3CCCCC3)c2c1 | -33.5% (active)
CN(C)c1ccc(/C=C/c2nccc3ccccc23)cc1 | 30.6% (inactive)
CN(C)CCN(C)CC(C)(C)C(=O)/C=C/c1ccc(Cl)c(Cl)c1 | -66.4% [100 µM] (active)
N#CC(I)CS(=O)(=O)c1ccccc1 (stereo not given) | 91.5% (inactive)
CCN1CCCC(Nc2cc(C)nc(/N=C(/N)Nc3ccc(Cl)c(Cl)c3)n2)C1 (stereo not given) | -73.5% (active)
COc1ccc2c(c1)C(N)=C(c1ccccc1)C2=O | 57.4% [100 µM] (inactive) and 16.6% [100 µM] (inactive)
O=C(CCc1ccccc1)ON1C(=S)NC(c2ccccc2)(c2ccccc2)C1=S | -45.8% [100 µM] (active) and 5.76% [100 µM] (active)
O=C1C=C(Cl)C(=O)c2ccccc21 | 81.3% (inactive)
O=C1/C(=C\c2ccc([N+](=O)[O-])cc2)CS(=O)(=O)C/C1=C/c1ccc([N+](=O)[O-])cc1 | -58.5% (active)
CCCc1cc(=O)oc2c3c(c4c(c12)OC(C)(C)CC4)OC(C)[C@H](C)[C@@H]3O (stereo not given in full) | 70% (inactive)
OCCOSCCO | 97.7% (inactive)
NC(=S)Nc1ccc2c(c1)Cc1ccccc1-2 | 70.1% (inactive)
CCN(CC)CC(O)CNc1ccc(NCC2CO2)c2c1C(=O)c1ccccc1C2=O (stereo not given) | -13% (active)
COC(=O)[C@]1(C)CCC[C@@]2(C)[C@@H]3C[C@@H]4[C@H]5C[C@@]3(CC[C@@H]21)C[C@@]45C | -81% [100 µM] (active) and -80% [100 µM] (active)
N#Cc1c2ccccc2nc2ccccc12 | 101% (inactive)
Nc1nc(N)c2cc(Sc3cccc(C(F)(F)F)c3)ccc2n1 | 23.9% (inactive)
CCCC[n+]1c(/C=C\c2c(OC)cc(OC)cc2OC)ccc2ccccc21 | 4.3% (active)
Cc1onc(-c2ccccc2)c1C(=O)N/N=C/c1cc(Cl)cc(Cl)c1O | 18.8% (inactive)
CCCCCCCCCCCC[n+]1ccccc1 (tested in a mixture with another compound) | 2.79% (active)

SMILES | growth
O=Nc1ccc2ccccc2c1O | 69.9% (inactive)
Cc1nc([N+](=O)[O-])c(Sc2nncc(-c3ccccc3)n2)n1C | 43.8% (inactive)
C=C(CO)C(=O)OC1CC(=C)C2CC(O)C(C)C2C2OC(=O)C(=C)C12 (stereo not given) | 73.2% [100 µM] (inactive) and -86.7% [100 µM] (active)
OC(c1cc2ccc(C(F)(F)F)cc2c2cc(C(F)(F)F)ccc12)C1CCCCN1 (stereo not given) | -90.8% (active)
Oc1ccc(Cl)cc1Cc1cc(Cl)ccc1O | 31.9% (inactive)
CCCCCCCCc1cc(Cl)c(O)c(Cl)c1 | 118% (inactive)
Clc1ccc(-n2ncc3c(NCCCN4CCOCC4)ncnc32)cc1 | 89.9% (inactive)
COc1ccc(/C=C2/C(=O)ON=C2C)cc1 | 106% (inactive)
Cc1cc(C)c([I+]c2c(C)cc(C)cc2C)c(C)c1 | -53.7% (active)
CCOC(=O)C1C(C(C)C)C2(C#N)C(=N)OC1(C)C2(C#N)C#N (stereo not given) | 2.36% [100 µM] (active) and -41% [100 µM] (active)
Cc1cc(Br)c2nsnc2c1[N+](=O)[O-] | 10.1% (inactive)
Nc1nc(-c2ccccc2)nc(N)c1N=O | 33% (inactive)
CCc1cnc2ccccc2c1/C=C/c1ccc(N(C)C)cc1 | 20% (inactive)
CN1CCC(c2ccccc2)(c2ccccc2)C(=O)C1 | 27.7% (inactive)
Cc1ccc(NC(=S)C#N)cc1Cl | -25.7% [100 µM] (active) and -100% [100 µM] (active)
[Cl-].[Rh+3].c1ccc(-c2ccnc3c2ccc2c(-c4ccccc4)ccnc23)cc1.c1ccc(-c2ccnc3c2ccc2c(-c4ccccc4)ccnc23)cc1.c1ccc(-c2ccnc3c2ccc2c(-c4ccccc4)ccnc23)cc1 | 63.3% (inactive)
CCCN(CCC)C(=O)c1ccc(C)cc1 | 92.1% (inactive)
O=C1c2ccccc2C(=O)c2c(O)c(Cl)cc(O)c21 | 49.9% (inactive)
CC(CSc1n[nH]c(=S)s1)c1ccccc1 (stereo not given) | 102% (inactive)
COc1cccc2c1C(=O)c1c(O)c3c(c(O)c1C2=O)C[C@@](O)(C(=O)CO)C[C@@H]3OC1CC(OC(C)=O)C(OC(C)=O)C(C)O1 (stereo not given in full) | 4.45% (active)
